From PubChem BioAssay (NCATS) come the findings set out here.

Records with an inconclusive call do not appear. Where a call stands in place of a potency, no number is given. Activity calls are given as the source filed them. The call rests on the fitted dose curve; in most records, active means well fitted inhibition curve with a large enough effect; inconclusive means small, poorly fitted or top-dose-only effect; inactive means no such curve, though single readings can be large or run the other way.

The nature of this assay: qHTS assay for measurement of the activity of small molecule inhibitors on Zika virus induced Caspase-3 activity in human iPSC derived neural progenitor cells (hNPCs) (AID 1224857). Further: nearly all actives have a fitted effect of over 65% in size. Conditions: hNPCs ZIKV-induced caspase-3/7, Caspase-Glo luminescence, 6 h; series mostly up to 45.7 µM. From the text:
National Center for Advancing Translational Sciences [NCATS]
Johns Hopkins University School of Medicine
Increase in the Caspase-3 activity indicates an activation of apoptosis cell death pathway caused by Zika virus infection in certain types of neuronal cells including human neural progenitor cells (hNPCs), astrocytes, and astrocytoma cell line (SNB-19). This cell-based caspase-3 activity assay measures the increased caspase-3 activity in the human iPSC derived neural progenitor cells (hNPCs) after a 6-hour Zika virus infection with a luminescence readout. A decrease in the luminescence signal in this assay by small molecule treatment indicates an inhibitory effect of that small molecule on the Zika virus induced caspase-3 activity that may correlate with its effect on reduction of Zika virus caused cell death.
The medium for hNPCs consists of DMEM/F12, N2 supplement (ThermoFisher, Cat.# 17502048), NEAA (ThermoFisher, Cat. # 11140050), 2 ug/ml heparin, 2 uM cyclopamine, and B27 (ThermoFisher, Cat. # 17504044). A Caspase-Glo 3/7 assay kit (catalog number G8092; Promega, Madison, WI) was used to detect caspase-3 activity induced by Zika virus infection in human cells. The reagent mixture was reconstituted as described in the protocol from the manufacturer. Polystyrene tissue culture treated and PDL coated white plates were obtained from Greiner Bio-One (Monroe, NC). Cells were seeded in 384- or 1536-well assay plates and cultured at 37 C with 5% CO2 for 16 to 20 hours. The typical cell seeding density in the 1536-well plate assay is 350 cells/well in 3 ul medium for hNPCs in tissue culture treated plates. Compounds were added to cells and incubated for one hour before addition of ZIKV solution to cells (2 FFU/cell). After incubation at 37 C with 5% CO2 for 6 hours, the reagent mixture of Caspase-Glo 3/7 assay kit was added to each well, followed by incubation at room temperature for 30 minutes. The luminescence intensity of the assay plates was measured using a ViewLux plate reader (PerkinElmer). Data were normalized by using the cell-containing wells without ZIKV as a negative control (0% induction of caspase 3/7 activity) and wells containing ZIKV infected cells (Caspase-3 activity induced) as a positive control (100% induction of caspase 3 activity). The percentage inhibitions of the increased Caspase-3 activity by small molecule inhibitors were then calculated.
In general terms: Quantitative high-throughput screening tests each substance at several concentrations.
With `NS(=O)(=O)c1cc2c(cc1Cl)NC(C(Cl)Cl)NS2(=O)=O` (stereo not given), the Potency entry is “inactive”.

Turning to `COC(=O)Nc1nc2ccc(C(=O)c3ccccc3)cc2[nH]1`, the Potency result is “inactive”.

Consider `Cc1noc(NS(=O)(=O)c2ccc(N)cc2)c1C`, for which the Potency result was “inactive”.

Regarding `CCN[C@H]1C[C@H](C)S(=O)(=O)c2sc(S(N)(=O)=O)cc21`, the Potency result was “inactive”.

Take `CN(Cc1cc(Br)cc(Br)c1N)C1CCCCC1`: the Potency entry was “inactive”.

`CC(C)NCC(O)c1ccc(NS(C)(=O)=O)cc1` (stereo not given): the Potency entry is “inactive”.

Regarding `Cc1ccc(S(=O)(=O)N[C@@H](Cc2ccccc2)C(=O)CCl)cc1`, the Potency result is “inactive”.

For the compound `COc1ccc(C(=O)CC(=O)c2ccc(C(C)(C)C)cc2)cc1`, the Potency result was “inactive”.

Consider `C[C@@H]1CN(c2c(F)c(N)c3c(=O)c(C(=O)O)cn(C4CC4)c3c2F)C[C@H](C)N1`, for which the Potency entry was “inactive”.

Take `CN(C)c1ccc(C(=C2C=CC(=[N+](C)C)C=C2)c2ccc(N(C)C)cc2)cc1`: the Potency entry was “inactive”.

`C#CCN[C@@H]1CCc2ccccc21`: the Potency entry is “inactive”.

As for `N[C@@H](C(=O)N[C@@H]1C(=O)N2C(C(=O)O)=C(Cl)CS[C@H]12)c1ccccc1`, the Potency entry was “inactive”.

For the compound `CC1=CC(=O)c2ccccc2C1=O`, the Potency entry is “inactive”.

Turning to `NNC(=O)c1ccncc1`, the Potency result was “inactive”.

Consider `CNS(=O)(=O)Cc1ccc2[nH]cc(CCN(C)C)c2c1`, for which the Potency entry is “inactive”.

In the case of `CCCCOc1ccc(CC(=O)NO)cc1`, the Potency entry was “inactive”.

Consider `CCc1cc(C(N)=S)ccn1`, for which the Potency entry is “inactive”.

For the compound `CC1=C(C(=O)O)N2C(=O)[C@@H](NC(=O)C(N)c3ccccc3)[C@H]2SC1` (stereo not given in full), the Potency result is “inactive”.

With `COCCCOc1cc(C[C@@H](C[C@H](N)[C@@H](O)C[C@H](C(=O)NCC(C)(C)C(N)=O)C(C)C)C(C)C)ccc1OC`, the Potency entry was “inactive”.

Turning to `C[C@@H](NCCCc1cccc(C(F)(F)F)c1)c1cccc2ccccc12`, the Potency entry is “inactive”.

Take `O[C@@H](CNC[C@H](O)[C@H]1CCc2cc(F)ccc2O1)[C@@H]1CCc2cc(F)ccc2O1`: the Potency result was “inactive”.

Regarding `CC(C)C1CCC(C(=O)N[C@H](Cc2ccccc2)C(=O)O)CC1` (stereo not given in full), the Potency result was “inactive”.

With `COc1cc2nc(N3CCCN(C)CC3)nc(NC3CCN(Cc4ccccc4)CC3)c2cc1OC`, the Potency entry was “inactive”.

As for `O=C(NCC1CN(c2ccc(N3CCOCC3=O)cc2)C(=O)O1)c1ccc(Cl)s1` (stereo not given), the Potency entry was “inactive”.

Turning to `CC[C@H](NC(C)C)[C@H](O)c1ccc(O)c2[nH]c(=O)ccc12`, the Potency entry is “inactive”.

As to `CN(C)CCc1c[nH]c2ccc(CS(=O)(=O)N3CCCC3)cc12`, the Potency entry was “inactive”.

For the compound `CCCN[C@H]1CCc2nc(N)sc2C1`, the Potency entry is “inactive”.

On to `O=S(=O)(c1cccc2cnccc12)N1CCCNCC1`, for which the Potency entry was “inactive”.

Consider `CCOC(=O)c1ccc(C#Cc2ccc3c(c2)C(C)(C)CCS3)nc1`, for which the Potency entry was “inactive”.

On to `CN1CCCC(n2nc(Cc3ccc(Cl)cc3)c3ccccc3c2=O)CC1` (stereo not given), for which the Potency result is “inactive”.

As for `Cc1nnc(NS(=O)(=O)c2ccc(N)cc2)s1`, the Potency result is “inactive”.

As to `CCCCCCNC(=O)n1cc(F)c(=O)[nH]c1=O`, the Potency result was “inactive”.

For the compound `CNS(=O)(=O)CCc1ccc2[nH]cc(C3CCN(C)CC3)c2c1`, the Potency result was “inactive”.

`CC(C)(C)C(=O)OCOP(=O)(COCCn1cnc2c(N)ncnc21)OCOC(=O)C(C)(C)C`: the Potency result is “inactive”.

For the compound `CCn1cc(C(=O)O)c(=O)c2cc(F)c(N3CCNCC3)nc21`, the Potency result was “inactive”.

In the case of `C[C@]12C=CC(=O)C=C1CC[C@@H]1[C@@H]2C(=O)C[C@@]2(C)[C@H]1CC[C@]2(O)C(=O)CO`, the Potency result was “inactive”.

As to `Cc1ncc([N+](=O)[O-])n1CCO`, the Potency result was “inactive”.

In the case of `COc1cc(NS(=O)(=O)c2ccc(N)cc2)nc(OC)n1`, the Potency result is “inactive”.

`O=C(N[C@H](CO)[C@H](O)c1ccc([N+](=O)[O-])cc1)C(Cl)Cl`: the Potency result was “inactive”.

Regarding `Cc1oc(=O)oc1CN1CCN(c2cc3c(cc2F)c(=O)c(C(=O)O)c2n3C(C)S2)CC1` (stereo not given), the Potency entry is “inactive”.
